We go through 39 compounds from PubChem BioAssay AID651956 (Broad Institute, 2012).

Structures are written as SMILES. Results with a measured potency or affinity are listed apart. Records with an inconclusive call do not appear. The source made the active and inactive calls.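 The calls were made as follows: active = in every test run, a fitted half-maximal concentration for signal decrease at or below twice the highest tested concentration; inconclusive = runs disagree, flat 30 to 70% decrease, or poor fit; inactive = the rest.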

The assay can be described thus: activation of miR-122 Renilla sensor silencing – cell-based, Huh7 psiCHECK-miR122, Renilla luciferase, cherry-picked, dose response (AID 651956).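 Also: Renilla luciferase from a miR-122 sensor reporter so lower signal means miR-122 activation.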 Particulars: Huh7 psiCHECK-miR122 Renilla luciferase reporter, 48 h; series mostly up to 35 µM. Background: In a reporter assay the amount or activity of a reporter protein is the signal.
As for `CN1CCN(c2ccc(Cl)cc2NC(=O)c2ccc(S(=O)(=O)N3CCCCCC3)cc2)CC1`, the compound was classed as inactive.
The result for `CCCC(=O)Nc1ccc2c(c1)C(=O)N(C)[C@@H]1CC[C@H](CC(=O)NCCOC)O[C@H]1CO2` reads “inactive”; that for `CN1C(=O)c2cc(NC(=O)c3cccs3)ccc2OC[C@@H]2O[C@@H](CC(=O)N3CCOCC3)CC[C@H]21`, “inactive”.
Under `COCC(=O)N(C)C[C@H]1Oc2cc(-c3ccccc3F)ccc2S(=O)(=O)N([C@@H](C)CO)C[C@@H]1C` stands “inactive”; under `C[C@@H]1CN([C@@H](C)CO)C(=O)c2cc(NC(=O)Nc3ccc(C(F)(F)F)cc3)ccc2O[C@@H]1CN(C)CC1CCCCC1`, “inactive”.
The result for `O=C(C1CCCCC1)N1C[C@@H]2[C@H](c3ccccc31)[C@H](CO)N2Cc1ccccc1Cl` reads “inactive”; that for `Oc1ccc(/C=N/Nc2nccnc2Cl)c(O)c1`, “inactive”; that for `COc1ccccc1CNc1nc(Nc2ccccc2Cl)c2sccc2n1`, “inactive”.
As to `CN1C(=O)c2cc(NC(=O)c3cccs3)ccc2OC[C@@H]2O[C@@H](CC(=O)NCCN3CCCCC3)CC[C@H]21`, the compound was called inactive.
`CN(C)CCCNC(=O)C[C@@H]1CC[C@H]2[C@@H](COc3ccc(NC(=O)c4cccc(F)c4)cc3C(=O)N2C)O1`: the result was inactive.
Under `CC(=O)Nc1ccc2c(c1)C(=O)N(C)[C@H]1CC[C@H](CC(=O)NC3CCCCC3)O[C@@H]1CO2` stands “inactive”; under `CC(=O)Nc1ccc2c(c1)C(=O)N(C)[C@@H]1CC[C@H](CC(=O)NC3CCCCC3)O[C@H]1CO2`, “inactive”.
As for `COC(=O)C[C@H]1CC[C@@H]2[C@@H](COc3ccc(NC(=O)c4cscn4)cc3C(=O)N2C)O1`, the compound was called inactive.
Under `CC(=O)N(C[C@@H]1N[C@@H](CO)[C@H]1c1ccc(-c2ccccc2)cc1)C(C)C` stands “inactive”.
The result for `CCOc1ccc(CCNC(=O)C2CCN(S(=O)(=O)N3CCC(C)CC3)CC2)cc1OCC` reads “inactive”; that for `C/C=C/c1ccc([C@H]2[C@@H](CO)N(C(=O)C3CC3)[C@H]2CN(C)C(=O)CC2CC2)cc1`, “inactive”.
For `COc1cccc(C(=O)N2C[C@H]3[C@@H](c4ccccc42)[C@H](CO)N3C(C)=O)c1`, the outcome was inactive.
Under `CCC(=O)N1[C@H](CO)[C@H](c2ccccc2)[C@H]1CNC(=O)CN1CCOCC1` stands “inactive”; under `Fc1ccc(CN2CCN(c3ncnc4scc(-c5ccc(F)cc5)c34)CC2)cc1`, “inactive”.
Under `COC(=O)C[C@@H]1CC[C@@H]2[C@@H](COc3ccc(NS(=O)(=O)c4ccccc4F)cc3C(=O)N2C)O1` stands “inactive”; under `C/C=C/c1ccc([C@@H]2[C@H](CO)N[C@H]2CN(CC(C)C)C(=O)c2ccccn2)cc1`, “inactive”.
Under `N#Cc1cccc(NC(=O)Nc2cccs2)c1` stands “inactive”.
For the compound `COc1ccc(NC(=O)N(C)C[C@H]2Oc3cc(C#CCC(C)C)ccc3S(=O)(=O)N([C@@H](C)CO)C[C@H]2C)cc1`, the call was inactive.
Regarding `O=C(Oc1c(CN2CCOCC2)cc(Cl)c2cccnc12)c1ccc(F)cc1`, the outcome was inactive.
In the case of `COc1ccc(C#Cc2ccc3c(c2)O[C@@H](CN(C)C(=O)CN2CCOCC2)[C@@H](C)CN([C@H](C)CO)S3(=O)=O)cc1`, the call was inactive.
The result for `CN1C(=O)c2cc(NS(=O)(=O)c3cccc(F)c3)ccc2OC[C@H]2O[C@@H](CC(=O)NCCN3CCCCC3)CC[C@H]21` reads “inactive”; that for `C[C@H](CO)N1C[C@H](C)[C@H](CN(C)Cc2ccccc2)Oc2cc(/C=C/c3ccccc3)ccc2S1(=O)=O`, “inactive”.
The result for `COc1cc(NC(=O)c2c(F)c(F)c(F)c(F)c2F)c(OC)cc1Cl` reads “inactive”.
For `Cc1cc(C)c2c(c1)/C(=C/C(=O)c1ccc(Br)s1)C(=O)N2`, the outcome was inactive.
For the compound `C[C@@H]1CN([C@@H](C)CO)S(=O)(=O)c2ccc(C#Cc3ccccc3F)cc2O[C@H]1CN(C)C(=O)c1ccc2c(c1)OCO2`, the outcome was inactive.
For the compound `COc1ccc(-c2oc3ncnc(NCCCN4CCOCC4)c3c2-c2ccc(OC)cc2)cc1`, the compound was called inactive.
Under `CCOC(=O)c1nc(C)n(-c2ccc(Cl)cc2Cl)n1` stands “inactive”; under `CN1C(=O)c2cc(NS(=O)(=O)c3cccc(F)c3)ccc2OC[C@@H]2O[C@@H](CC(=O)NCCN3CCCCC3)CC[C@H]21`, “inactive”; under `CN1C(=O)c2cc(NC(=O)c3cccc(F)c3)ccc2OC[C@@H]2O[C@@H](CC(=O)Nc3ccccc3)CC[C@@H]21`, “inactive”.
The result for `CCCNC(=O)N1C[C@@H]2[C@H](c3ccccc31)[C@@H](CO)N2C(=O)C1CCOCC1` reads “inactive”; that for `CCCNC(=O)Nc1ccc2c(c1)OC[C@H](C)N(CCC)C[C@H](C)[C@H](OC)CN(C)C2=O`, “inactive”.
Take `C[C@@H]1CN([C@H](C)CO)S(=O)(=O)c2ccc(C3=CCCC3)cc2O[C@@H]1CN(C)C(=O)c1ccc(F)cc1`: the outcome was inactive.
Under `CN1C(=O)c2cc(NC(=O)c3cccs3)ccc2OC[C@@H]2O[C@@H](CC(=O)O)CC[C@@H]21` stands “inactive”.
Under `CO[C@H]1CN(C)C(=O)c2cc(NC(C)=O)ccc2OC[C@@H](C)N(C(=O)c2ccccn2)C[C@H]1C` stands “inactive”.
